Compounds without any hit were thinned out: in the full panel of roughly 83,000, 20% have a hit.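 48-hour exposure, single concentration, 96-well plates; percent growth endpoint where 0 means no net growth. Active: below 10.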 Unmarked numbers belong to inactive results. Active and inactive are the calls of the source.
System: HL-60(TB) leukemia
Test: NCI-60 one-dose screen, 48 h (100 = growth as untreated, 0 = no growth, -100 = all killed)
Settings: 10 µM unless noted

Structure (SMILES)	growth
CCN(CC)CCCC(C)Nc1ccnc2cc(Cl)c(SCc3ccccc3)cc12 (stereo not drawn)	-64.8% (active)
O=C1Nc2ccc(Cl)cc2/C1=N/N=C/c1c[nH]c2ccccc12	95.5%
CCCCCCC12CCC(=O)N1CCc1cncn12 (stereo not drawn)	85.4%

From PubChem BioAssay (NCI)
